Screening data (PubChem BioAssay)
Rows were chosen to be rich in hits. Some 1.7% of all compounds tested hit in one or more screens of this group.
GLP1R ag – qHTS of GLP-1 Receptor Agonists; Glucagon-like peptide 1 receptor (Homo sapiens), P43220; HEK293 GLP-1R CRE-luciferase, luminescence, 4-6 h; cells express a hypersensitive GLP-1R form; Potency, µM (titrated, usually from 45.6 µM), without a hit: at the highest dose activation, most hits filed as activators; 380,000 compounds, 0.007% hits; AID 624172, 2012; also: % of control where 0% means no effect
Target sequence (P43220 whole entry, looked up): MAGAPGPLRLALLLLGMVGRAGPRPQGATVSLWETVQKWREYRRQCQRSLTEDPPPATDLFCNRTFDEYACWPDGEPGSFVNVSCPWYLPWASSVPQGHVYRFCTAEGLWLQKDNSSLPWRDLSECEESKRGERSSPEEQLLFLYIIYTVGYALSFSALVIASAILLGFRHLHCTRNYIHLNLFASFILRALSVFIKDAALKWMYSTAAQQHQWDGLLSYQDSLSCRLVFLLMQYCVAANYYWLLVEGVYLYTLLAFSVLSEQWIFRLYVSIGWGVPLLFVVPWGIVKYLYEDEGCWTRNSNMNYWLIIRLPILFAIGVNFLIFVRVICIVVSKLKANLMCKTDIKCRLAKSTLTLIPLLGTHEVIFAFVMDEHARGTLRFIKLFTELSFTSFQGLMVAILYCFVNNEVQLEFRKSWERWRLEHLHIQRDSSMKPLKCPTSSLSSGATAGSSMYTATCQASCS
GLP-1R inv ag – qHTS of GLP-1 Receptor Inverse Agonists (Inhibition Mode). Potency, µM (doses to about 38.3 µM), inactives show top-dose activity change, negative = inhibition, most hits filed as inhibitors. HEK293 GLP-1R CRE-luciferase, luminescence, 24 h; GLP-1R form is constitutively active. AID 624417, 2012. 410,000 compounds, 1.6% hits; also: % is scaled to controls: 0 for no effect and ±100 for the full control effect; nearly all actives have a fitted effect of over 55% in size
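Seeding at 200 cells/uL, 12 h culture, 24 hr compound treatment, then luciferase reagent and a luminescence read; cells are HEK293 stably expressing a constitutively active GLP-1R plus cAMP-responsive luciferase.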
GLP1R cytotox – qHTS of GLP-1 Receptor Inverse Agonists: Cytotox Screen; HEK293 cAMP-luciferase reporter cells, luminescence, 24 h; Potency, µM (doses to about 38.3 µM), without a hit: at the top dose activity change, negative = inhibition, most hits filed as inhibitors; 410,000 compounds, 0.13% hits;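 also: loss of luciferase light is scored as toxicity; % is scaled to controls: 0 for no effect and ±100 for the full control effect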
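Cells in DMEM/10% Nu serum/1% pen-strep, 1536-well format. Pre-incubated 12 h, dosed with 23 nL compound, incubated a further 24 h. Luciferase detection, 12 min at room temp, luminescence.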
PTHR1 agonist – qHTS for PTHR1 Agonists: Primary Screen | Potency, µM (top dose mostly 115 µM), for the others: at the top dose activation, actives largely listed as activators | 410,000 compounds, 0.075% hits | HEK293 GP2 PTHR1 cells, GloSensor cAMP luminescence, 1 h | Parathyroid hormone/parathyroid hormone-related peptide receptor (Homo sapiens), Q03431; also: nearly all actives have a fitted effect of over 55% in size
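HEK-293-derived GP2 cells expressing PTHR1 and a GloSensor cAMP reporter, 3,000/well, plated overnight, given luciferin plus IBMX (each 0.5 mM as added) for 1 h at 37 °C, then compound for 1 h at 37 °C. Luminescence was read after 15 min at room temperature.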
Starred values were filed as active, the others as inactive; i = inactive; ? = inconclusive; . = not tested or not shown; ! = a repeat was not active; [ ] = remark or other dose. Calls follow the shape of the dose curve; as a rule, active = well fitted curve in the direction sought with a large enough effect; inconclusive = small, poorly fitted or top-dose-only effect, or another doubt; inactive = no such curve, though single readings can be large; an effect the other way counts as inactive or inconclusive. Potency is read from the fitted curve at half-maximal effect.

SMILES	GLP1R ag	GLP-1R inv ag	GLP1R cytotox	PTHR1 agonist
Cc1ccc(C(C)C)c(OCC(=O)Nc2ccc3c(c2)nc(CN2CCCC2)n3C)c1	10.6%	10µM*	?	-32.2%
CN(C)c1ccc(C(C(=O)NC2CCCCC2)N(Cc2ccco2)C(=O)c2snc(C(N)=O)c2N)cc1 (configuration not stated)	5.5%	2µM*	?	-2.7%
CCCCCCCCN1C(=O)[C@H](CC(=O)NCc2cccc(C(F)(F)F)c2)C[C@@]2(C(=O)OC)CCCCC=C12	2.8%	10µM*	?	-14.6%
O=C(NCCCN1CCN(Cc2ccccc2Cl)CC1)Nc1ccccc1	14.9%	-29.7%	-10.5%	i
Cc1cccc(CNC(=O)c2cnc3c(-c4cccc(C)c4)c(C)nn3c2C)c1	.	-5.1%	4.7%	i
CN(C)CCNC(=O)C12CC3(C)CC(C)(CC(C)(C3)C1)C2	3.4%	8.91µM*	-22.7%	i
CCOC(=O)c1cc2c(ccn2C)n1Cc1ccc(Cl)cc1	0.9%	?	-0.2%	-7.1%
CCOC(=O)[C@]12CCC=C1N(CCC1=CCCCC1)C(=O)[C@H](CC(=O)NCCc1ccccc1OC)C2	7.3%	-7.9%	6.7%	i
COc1ccccc1N(CC(=O)Nc1ccccc1C(F)(F)F)S(=O)(=O)c1ccc(C)cc1	-2.0%	?	4.0%	-15.1%
COC(=O)c1cc2oc3ccccc3c2n1Cc1cc(C)ccc1C	.	10.6%	5.3%	-42.3%
CCCCCCCCN1C(=O)[C@H](CC(=O)NCc2ccc(OC)c(OC)c2)C[C@@]2(C(=O)OCC)CCCC=C12	3.6%	10µM*	?	-38.2%
COc1ccc(/C=C2/SC(=S)N(n3c(C)ccc3C)C2=O)cc1	-7.2%	?	-20.8%	-20.0%
O=C(Nc1ccc(Nc2ccccc2)cc1)c1cc([N+](=O)[O-])ccc1Cl	-1.6%	3.16µM*	-17.4%	-5.6%
CCN(Cc1cc(=O)oc2cc(C)ccc12)c1ccccc1	7.1%	10µM*	1.1%	-23.5%
NC1=NC[C@@H](Cc2ccc(O)cc2)N1CCC12CC3CC(CC(C3)C1)C2	12.4%	8.91µM*	-12.2%	-25.5%
Cc1cc2oc(C(=O)Nc3sc4c(c3C(=O)NCc3ccco3)CCC4)cc(=O)c2cc1C	.	11.4%	0.3%	i
CC(C)C[C@@H](COc1ccccc1)N1CCN(CCc2ccccc2)CCC1=O	11.3%	?	0.7%	i
Cc1cc(C)cc(OCCSc2nc3ccc(NC(=O)c4cccs4)cc3s2)c1	.	10µM*	7.3%	i
Cc1cc(/C=N/NC(N)=S)c(C)n1-c1cccc(Cl)c1	7.6%	?	?	-12.0%
CC1(C(=O)NS(=O)(=O)C2CC2)CCN(C(=O)c2ccc3ccccc3n2)C1 (configuration not stated)	-0.4%	14.5%	7.8%	-20.6%
CCOC(=O)c1ccccc1NC(=O)c1sc2ncn(CC)c(=O)c2c1C	.	17.8%	3.8%	i
S=C(Nc1ccc(Nc2ccccc2)cc1)NC1CCCCCC1	4.7%	5.01µM*	-7.6%	-18.2%
O=C(C1CCC(Cn2c(=S)[nH]c3ccccc3c2=O)CC1)N1CCN(c2ccccc2)CC1 (configuration not stated)	-10.6%	3.55µM*	-4.6%	-31.7%
O=C(COC(=O)CC(c1ccccc1)c1ccccc1)NCc1ccc(Cl)cc1	-4.7%	11.2µM*	6.0%	-25.9%
CCn1c(CCCOc2ccc(Cl)cc2Cl)nnc1SCC(=O)Nc1cc(F)ccc1C	11.4%	11.2µM*	-27.4%	-40.2%
SMILES	GLP1R ag	GLP-1R inv ag	GLP1R cytotox	PTHR1 agonist
COc1ccc2c(c1)CCc1c-2n[nH]c1C(=O)NCCC(C)C	-2.9%	7.94µM*	-2.0%	-90.8%
CC(C)(C)c1cc(/C=N/O)cc(C(C)(C)C)c1O	-7.9%	10µM*	-9.9%	i
O=C(Nc1ccc(F)cc1)c1oc2ccccc2c1NC(=O)C1CCCCC1	0.1%	-7.9%	4.2%	-93.5%
COc1ccc(CNc2ncc(-c3cccc([N+](=O)[O-])c3)n2C)c(OC)c1OC	-2.7%	7.3%	-0.6%	-10.8%
CC(C)(C)c1cc(/C=C2\NC(=O)NC2=O)cc(C(C)(C)C)c1O	16.4%	?	-5.7%	i
OCC1(Cc2ccccc2)CCN(Cc2cnc(-c3ccc(Cl)cc3)nc2)CC1	19.2%	?	-6.9%	-32.0%
O=C(NC1CCCC1)C(c1ccccc1F)N(C(=O)Cc1cccs1)c1ccc2c(c1)OCCO2 (configuration not stated)	4.2%	10µM*	5.3%	-10.7%
O=C(NCC(=O)N1CCN(C(c2ccccc2)c2ccccc2)CC1)c1ccccc1F	5.5%	8.91µM*	-16.7%	i
COc1cc2c(cc1O)CC[C@@H]1[C@@H]2CC[C@]2(C)[C@@H](O)CC[C@@H]12	-0.7%	11.2µM*	-28.0%	-18.9%
O=C1NC[C@H](CC2CCCCC2)N(CCc2cccc3ccccc23)C1=O	9.4%	14.8%	6.5%	-22.4%
CCCCC/C=C/C/C=C/CCCCCCCC(=O)NC(C)c1ccccc1 (configuration not stated)	5.7%	.	.	.
O=C(O)c1cccc(N2C(=O)CSC2c2ccccc2)c1 (configuration not stated)	-0.7%	-8.1%	4.7%	-22.5%
O=C(CCNC(=O)c1ccccc1Cl)Nc1nc(-c2ccccc2Cl)cs1	0.5%	7.94µM*	-8.0%	-20.8%
C#CCn1c(=NC(=O)CSC(C)=O)sc2cc(F)ccc21	5.1%	3.55µM*	?	i
Cc1cc(/C=C2\SC(=S)N(Cc3ccco3)C2=O)c(C)n1-c1ccccc1	-7.6%	2.24µM*	3.7%	i
Cc1cc(F)ccc1S(=O)(=O)Nc1ccccc1C(=O)Nc1ncn[nH]1	-4.4%	?	-1.0%	-11.1%[57.5 µM]
Cc1ccc2c(c1)COc1c3ccc(C(=O)O)cc3nn1-2	-8.7%	1.26µM*	5.4%	-7.8%
CCN(CC)CCN(C(=O)c1cc2ccccc2cc1OC)c1nc2ccc(F)cc2s1	-6.1%	5.01µM*	-25.8%	i
OC[C@H]1O[C@H](OC/C=C/c2ccccc2)[C@H](O)[C@@H](O)[C@@H]1O	-5.7%	.	.	.
